Our source for the outcome and AC50 values is PubChem BioAssay (EPA / NIEHS).

Active and inactive are the calls of the source. Rule for the calls: active = hit-call score of the fitted dose curve at least 0.9, where 1 is the maximum; inactive = score below 0.9.

Read-out in test [1]: Urokinase-type plasminogen activator receptor (uPAR), PLAUR (gene 5329)
Kind of test: BSK_4H_uPAR: BioMAP Diversity Plus: 4H Assay for Urokinase-type plasminogen activator receptor (uPAR) Biomarker Activity (AID 2283030). The note with it: primary human endothelial cells (HUVEC); actives raise or lower the signal. The procedure, abridged: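 Cell-surface uPAR ELISA signal, measured 24 h after dosing human umbilical vein endothelial cells, was analyzed with bidirectional fitting relative to DMSO. Parallel SRB staining of total protein tracked overt cytotoxicity.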

Read-out in test [2]: Vascular endothelial growth factor receptor 2 (Homo sapiens) (UniProt P35968)
Kind of test: BSK_4H_VEGFRII: BioMAP Diversity Plus: 4H Assay for Vascular endothelial growth factor receptor 2 (VEGFR2) Biomarker Activity (AID 2283031). The note with it: primary human endothelial cells (HUVEC); actives raise or lower the signal. The procedure, abridged: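 ELISA read-out of VEGFRII in primary human umbilical vein endothelium, taken 24 h after chemical treatment. Responses are expressed relative to DMSO, with bidirectional fitting.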

Read-out in test [3]: Vascular cell adhesion molecule 1 (VCAM1), VCAM1 (gene 7412)
Description: BSK_4H_VCAM1: BioMAP Diversity Plus: 4H Assay for Vascular cell adhesion molecule 1 (VCAM1) Biomarker Activity (AID 2283033). The note with it: primary human endothelial cells (HUVEC); actives raise or lower the signal. An outline of the steps:
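Primary human umbilical vein endothelial cells, 4H stimulation system, treated for 24 h; cell-surface VCAM-1 quantified by ELISA. Bidirectional fitting against DMSO; cytotoxicity tracked by SRB total-protein staining in parallel cultures.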

Read-out in test [4]: Interferon-gamma inducible Protein 10 (IP10), CXCL10 (gene 3627)
Description: BSK_BE3C_IP10: BioMAP Diversity Plus: BE3C Assay for Interferon-gamma inducible Protein 10 (IP10) Biomarker Activity (AID 2283034). The note with it: primary human bronchial epithelial cells; actives raise or lower the signal. The procedure, abridged: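 Primary human bronchial epithelial cells, with IP-10 measured by ELISA 24 hours after chemical dosing. Bidirectional fit against DMSO; cytotoxicity checked by SRB total protein staining in parallel cultures.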

Read-out in test [5]: Monokine induced gamma interferon (MIG), CXCL9 (gene 4283)
Kind of test: BSK_BE3C_MIG: BioMAP Diversity Plus: BE3C Assay for Monokine induced gamma interferon (MIG) Biomarker Activity (AID 2283035). The note with it: primary human bronchial epithelial cells; actives raise or lower the signal. An outline of the steps:
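Primary human bronchial epithelial cells treated for 24 h; MIG levels measured by ELISA, fitted bidirectionally versus DMSO. Parallel SRB total-protein staining assessed cytotoxicity.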

Read-out in test [6]: Transforming growth factor beta 1 (TGFb1), TGFB1 (gene 7040)
Description: BSK_BE3C_TGFb1: BioMAP Diversity Plus: BE3C Assay for Transforming growth factor beta 1 (TGFb1) Biomarker Activity (AID 2283036). The note with it: primary human bronchial epithelial cells; actives raise or lower the signal. An outline of the steps:
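Primary human bronchial epithelial cells dosed with chemical; TGF-b1 measured by ELISA 24 h after dosing. Bidirectional curve fitting against DMSO negative control; SRB total-protein staining in parallel cultures gauged cytotoxicity.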

Read-out in test [7]: Plasminogen activator inhibitor-1 (PAI1), SERPINE1 (gene 5054)
Kind of test: BSK_BE3C_PAI1: BioMAP Diversity Plus: BE3C Assay for Plasminogen activator inhibitor-1 (PAI1) Biomarker Activity (AID 2283037). The note with it: primary human bronchial epithelial cells; actives raise or lower the signal. An outline of the steps:
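Primary human bronchial epithelial cells (BE3C system) exposed 24 h; PAI-1 quantified by ELISA. Parallel sulforhodamine B staining of total protein flags cytotoxicity. Bidirectional fit versus DMSO.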

Read-out in test [8]: urokinase plasminogen activator (uPA), PLAU (gene 5328)
Kind of test: BSK_BE3C_uPA: BioMAP Diversity Plus: BE3C Assay for urokinase plasminogen activator (uPA) Biomarker Activity (AID 2283038).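 Note: uPA protein level quantified by ELISA in cell cultures; uPA read one day after compound addition.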 The note with it: primary human bronchial epithelial cells; actives raise or lower the signal. The procedure, abridged: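 Bronchial epithelial cells (human, primary); chemical 24 h; uPA by ELISA; bidirectional fit vs DMSO. SRB (0.1%, after 10% TCA fixation, 560 nm) in parallel cultures for cytotoxicity.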

Read-out in test [9]: Urokinase-type plasminogen activator receptor (uPAR), PLAUR (gene 5329)
Kind of test: BSK_BE3C_uPAR: BioMAP Diversity Plus: BE3C Assay for Urokinase-type plasminogen activator receptor (uPAR) Biomarker Activity (AID 2283039).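 Note: cells exposed to compound for one day before measurement.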 Conditions: primary human bronchial epithelial cells; actives raise or lower the signal. The procedure, abridged: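 Primary human bronchial epithelial cells dosed for 24 h; uPAR quantified by ELISA with bidirectional fitting against DMSO. Overt cytotoxicity assessed in parallel cultures by SRB total-protein staining (0.1% SRB, 560 nm).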

Read-out in test [10]: Interleukin-6 (IL6), IL6 (gene 3569)
Description: BSK_CASM3C_IL6: BioMAP Diversity Plus: CASM3C Assay for Interleukin-6 (IL6) Biomarker Activity for (AID 2283040). The note with it: primary human coronary artery smooth muscle cells; actives raise or lower the signal.

Read-out in test [11]: Tissue plasminogen activator (tPA), PLAT (gene 5327)
Description: BSK_BE3C_tPA: BioMAP Diversity Plus: BE3C Assay for Tissue plasminogen activator (tPA) Biomarker Activity (AID 2283041).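 For outcome: tPA level quantified by ELISA one day after compound addition.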 The note with it: primary human bronchial epithelial cells; actives raise or lower the signal. The procedure, abridged: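 Primary human bronchial epithelial cells in the BE3C system, exposed to compound for 24 h. tPA was quantified by ELISA; DMSO served as baseline, with gain or loss of signal fitted. Cytotoxicity checked in parallel cultures by SRB total-protein staining.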

Read-out in test [12]: Interleukin-8 (IL8), CXCL8 (gene 3576)
Description: BSK_CASM3C_IL8: BioMAP Diversity Plus: CASM3C Assay for Interleukin-8 (IL8) Biomarker Activity (AID 2283042).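 Note: IL-8 protein level quantified by ELISA.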 The note with it: primary human coronary artery smooth muscle cells; actives raise or lower the signal.

Read-out in test [13]: Human Leukocyte Antigen - DR isotype (HLADR), HLA-DRA (gene 3122)
Description: BSK_CASM3C_HLADR: BioMAP Diversity Plus: CASM3C Assay for Human Leukocyte Antigen - DR isotype (HLADR) Biomarker Activity (AID 2283043).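 Note: cell-surface HLA-DR protein level quantified by ELISA.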 The note with it: primary human coronary artery smooth muscle cells; actives raise or lower the signal.

Read-out in test [14]: Macrophage colony-stimulating factor (MCSF), CSF1 (gene 1435)
Description: BSK_CASM3C_MCSF: BioMAP Diversity Plus: CASM3C Assay for Macrophage colony-stimulating factor (MCSF) Biomarker Activity (AID 2283044).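 Note: M-CSF protein amount quantified by ELISA after 24 h exposure.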 The note with it: primary human coronary artery smooth muscle cells; actives raise or lower the signal.

Read-out in test [15]: Low-density lipoprotein receptor (LDLR), LDLR (gene 3949)
Description: BSK_CASM3C_LDLR: BioMAP Diversity Plus: CASM3C Assay for Low-density lipoprotein receptor (LDLR) Biomarker Activity (AID 2283045).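 Note: LDLR protein level on the cell surface quantified by ELISA.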 Conditions: primary human coronary artery smooth muscle cells; actives raise or lower the signal.

Read-out in test [16]: Monocyte Chemoattractant Protein-1 (MCP1), CCL2 (gene 6347)
Kind of test: BSK_CASM3C_MCP1: BioMAP Diversity Plus: CASM3C Assay for Monocyte Chemoattractant Protein-1 (MCP1) Biomarker Activity (AID 2283046).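 Note: MCP-1 level quantified by ELISA 24 h after dosing.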 The note with it: primary human coronary artery smooth muscle cells; actives raise or lower the signal.

Test [17] is described as follows: BSK_CASM3C_Proliferation: Cell Proliferation Assessment in the BioMAP Diversity Plus: CASM3C Assay (AID 2283047).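 Note: sulforhodamine B total protein stain as relative cell number at 560 nm; sub-confluent cells exposed 48 h before staining; fitted both ways against DMSO so gain or loss of cell number.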 Conditions: primary human coronary artery smooth muscle cells.
Read-out in test [18]: Monokine induced gamma interferon (MIG), CXCL9 (gene 4283)
Kind of test: BSK_CASM3C_MIG: BioMAP Diversity Plus: CASM3C Assay for Monokine induced gamma interferon (MIG) Biomarker Activity (AID 2283048). Conditions: primary human coronary artery smooth muscle cells; actives raise or lower the signal.

Read-out in test [19]: serum amyloid A (SAA), SAA1 (gene 6288)
Kind of test: BSK_CASM3C_SAA: BioMAP Diversity Plus: CASM3C Assay for serum amyloid A (SAA) Biomarker Activity (AID 2283049).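 Note: SAA protein level quantified by ELISA.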 Conditions: primary human coronary artery smooth muscle cells; actives raise or lower the signal.

With `Cc1c(O)cccc1O`, the result in test [1], in [2], in test [3], in test [4], in test [5] and in test [6] was inactive. In addition, the result in [7], in test [8], in test [9], in test [10], in test [11] and in test [12] was inactive. The result in [13], in test [14], in test [15], in [16], in [17] and in test [18] was inactive. In test [19], the result was inactive.
Broadly, the AC50 is the concentration at which the activity in the assay is half-maximal. For `c1ccc2sc(SSN3CCOCC3)nc2c1`, the AC50 in test [1] is 6.7 µM (active); in [3], 6.28 µM (active); in test [4], 12.3 µM (active); in test [10] it was 12 µM (active); in test [11], 12.5 µM (active); in test [12], 20 µM (active). The half-maximal activity concentration (AC50) in [13] was 4.62 µM (active); in test [14], 6.94 µM (active); in test [16], 8.56 µM (active); in test [17], 2.19 µM (active); in test [18], 15.8 µM (active); in test [19], 5.46 µM (active). The outcome in test [2], in test [5], in test [6], in test [7], in [8] and in test [9] was inactive. The result in [15] was inactive.
`CCNc1nc(NC(C)(C)C)nc(OC)n1`: the outcome in test [1], in test [2], in test [3], in [4], in [5] and in test [6] was inactive. Further, the result in [7], in test [8], in test [9], in test [10], in test [11] and in test [12] was inactive. For the same compound, the result in [13], in test [14], in test [15], in test [16], in [17] and in test [18] was inactive. For the same compound, the result in test [19] was inactive.
On to `CCOC(=O)C1=NN(c2ccc(Cl)cc2Cl)C(C)(C(=O)OCC)C1` (stereo not drawn), for which the result in [1], in [2], in test [3], in test [4], in test [5] and in test [6] was inactive. The result in [7], in [8], in test [9], in test [10], in test [11] and in test [12] was inactive. The result in test [13], in test [14], in [15], in test [16], in test [17] and in [18] was inactive. For the same compound, in [19], the result was inactive.
As to `CCCCCCCO`, the outcome in test [1], in test [2], in test [3], in test [4], in [5] and in test [6] was inactive. Besides, the result in test [7], in test [8], in [9], in test [10], in test [11] and in test [12] was inactive. In addition, the result in test [13], in test [14], in [15], in test [16], in test [17] and in [18] was inactive. Further, in test [19], the result was inactive.
As for `C1CNCCN1`, the result in test [1], in [2], in test [3], in [4], in test [5] and in test [6] was inactive. Besides, the outcome in test [7], in test [8], in test [9], in [10], in test [11] and in test [12] was inactive. The result in [13], in test [14], in test [15], in test [16], in [17] and in test [18] was inactive. In addition, the result in test [19] was inactive.
On to `CCc1cccc(C)c1N(C(=O)CS(=O)(=O)O)C(C)COC` (stereo not drawn), for which the outcome in test [1], in test [2], in test [3], in test [4], in [5] and in test [6] was inactive. Moreover, the result in test [7], in test [8], in [9], in [10], in [11] and in [12] was inactive. Besides, the outcome in test [13], in test [14], in test [15], in test [16], in test [17] and in test [18] was inactive. The outcome in test [19] was inactive.
